Experimental data reported in PubChem BioAssay AID683 (University of Pittsburgh Molecular Library Screening Center, 2007).
The other results are listed elsewhere or left out. A number with no mark means an inactive call. Cut-off read from the data, not from the text of the source: active = EC50 below about 50 µM; inactive = the rest.

Assay: redox cycling H2O2 generation, 1 mM DTT, dose response, artefact control, biochemical, 1.0 mM DTT, Cdc25B catalytic domain (AID 683)
Details: cell-free redox cycling H2O2 generation

Row | SMILES | EC50
1 | c1ccc(CSc2nnc(-c3ccco3)c(-c3ccco3)n2)cc1 | > 50 µM
2 | COc1cccc2c(C)c(C(=O)O)[nH]c12 | > 50 µM
